Experimental data from PubChem BioAssay (EPA / NIEHS).
Active and inactive are the calls of the source. The calls were made as follows: active = hit-call score of the fitted dose curve at least 0.9, where 1 is the maximum; inactive = score below 0.9.

experiment: CCTE_Mundy_HCI_Cortical_Synap_Neur_Matur_BPCount: CCTE's Synaptogenesis and Neurite Maturation Assay in rat cortical cells for Branch Point Count, Mundy Lab (AID 2284211)
Description: CCTE_Mundy_HCI_Cortical_Synap&Neurite_Matur is a multiplexed, cell-based-readout assay that uses rat primary cortical cells with measurements taken at 288.33 hours after chemical dosing in a microplate: 96-well plate.CCTE_Mundy_HCI_Cortical_Synap_Neur_Matur_BPCount is one of eight components of the CCTE_Mundy_HCI_Cortical_Synap&Neurite_Matur assay. It measures synaptogenesis and neurite maturation related to number of branch points using High Content Imaging of fluorescently labelled markers.[…] Using a type of morphology reporter, loss -of-signal activity can be used to understand developmental effects.
Cells are plated onto 96 well plates and allowed 2 hr for attachment to the substrate. At days in vitro (DIV) 5, Cytosine Arabinoside (AraC) is added to arrest glial cell growth. Chemicals are dosed and a media change is performed at DIV 7 of differentiation and is continued through DIV 12 when the experiment is terminated. Cells are fixed with […] and Hoechst Dye. Cells are stained using Millipore Mouse anti-MAP2MAB3418 (1:800) and Millipore Rabbit anti-Synaptophysinsc-1750 (1:250) primary antibodies and Alexa Fluor-488 goat anti-mouse and AlexaFluor-546 goat anti-rabbit secondary antibodies to label neuronal cell nuclei, synapses and neurites. A Cellomics ArrayScan VTi HCS Reader is used for automated image acquisition and analysis of neurite outgrowth.

Q: With `[O-][Cl+]O` as the compound, how does the outcome read?
A: The outcome was “inactive”.

Q: Which AC50 does the source give for `CC(C)(C)C(O)(CCc1ccc(Cl)cc1)Cn1cncn1` (configuration not stated) here?
A: The AC50 was 11.2 µM (active).

Q: Which AC50 does the source give for `COC(=O)Nc1nc2ccccc2[nH]1` here?
A: Its AC50 is 4.14 µM (active).

Q: For `CCC[CH2][Sn]([Cl])([CH2]CCC)[CH2]CCC`, which AC50 is on record?
A: The AC50 was 0.0481 µM (active).

Q: With `Nc1cc(Cl)cc(C(=O)O)c1Cl` as the compound, how does the outcome read?
A: Its outcome is “inactive”.

Q: For `CNC(=O)Oc1cccc2c1OC(C)(C)C2`, which outcome is on record?
A: Its outcome is “inactive”.

Q: Which outcome does the source give for `COP(=S)(OC)SCN1C(=O)c2ccccc2C1=O` here?
A: Its outcome is “inactive”.

Q: For `CN(C)[C@@H]1C(=O)C(C(N)=O)=C(O)[C@@]2(O)C(=O)C3=C(O)c4c(O)cccc4[C@@](C)(O)[C@H]3C[C@@H]12`, which AC50 is on record?
A: Its AC50 is 0.474 µM (active).

Q: Which AC50 does the source give for `CC(C)COC(=O)c1ccccc1C(=O)OCC(C)C` here?
A: Its AC50 is 76.7 µM (active).

Q: For `CCCCOC(=O)c1ccccc1C(=O)OCc1ccccc1`, which AC50 is on record?
A: The AC50 was 10 µM (active).

Q: Which AC50 does the source give for `ClC1=C(Cl)C2(Cl)C3C(Cl)C=CC3C1(Cl)C2(Cl)Cl` (configuration not stated) here?
A: Its AC50 is 13.3 µM (active).

Q: Which outcome does the source give for `OCCOCCO` here?
A: Its outcome is “inactive”.
